# PubChem BioAssay AID652115 (Broad Institute, 2013)
# Where “and” joins values, the source holds several entries; their conditions need not be identical. Identical values can stand only once. The campaign covered roughly 330,000 compounds. About 3,800 (1.2%) were called active. Cut-off read from the data, not from the text of the source: active = inhibition above about 15%; inconclusive = no clear call, values can overlap the other calls; inactive = below that. The list comes from a sample in which actives are over-represented; it also holds similar structures and randomly drawn compounds. Some compounds were tested as several samples or in several runs, with calls that do not always agree.
# Molecular target: NAD-dependent protein deacylase sirtuin-5, mitochondrial (Homo sapiens) (UniProt Q9NXA8)
# Assay: blockers of sirtuin-5 deacylase activity – biochemical, fluorescence imaging, single point, set 5, primary screen (AID 652115)
# Details: Purified SirT5, succinyl-peptide AMC, trypsin-coupled fluorescence; at 15 µM; stronger effect = higher value
# Chain of NAD-dependent protein deacylase sirtuin-5, mitochondrial (Homo sapiens) (Q9NXA8 whole entry, looked up): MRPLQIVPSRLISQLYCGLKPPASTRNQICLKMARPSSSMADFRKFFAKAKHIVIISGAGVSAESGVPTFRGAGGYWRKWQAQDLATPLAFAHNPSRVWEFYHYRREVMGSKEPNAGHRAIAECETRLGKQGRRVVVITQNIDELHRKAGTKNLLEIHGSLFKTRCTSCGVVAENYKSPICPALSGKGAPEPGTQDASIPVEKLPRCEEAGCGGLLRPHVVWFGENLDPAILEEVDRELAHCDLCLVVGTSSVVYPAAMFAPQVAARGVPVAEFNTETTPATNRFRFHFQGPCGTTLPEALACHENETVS
row,SMILES,inhibition
1,C[C@@H]1CN([C@H](C)CO)C(=O)Cc2cc(NC(=O)Nc3ccc(F)cc3)ccc2O[C@@H]1CN(C)Cc1ccc2c(c1)OCO2,32.7% (active)
2,C[C@H](CO)N1C[C@H](C)[C@H](CN(C)Cc2ccc(C(=O)Nc3ccccc3N)cc2)Oc2c(NC(=O)Nc3ccccc3)cccc2C1=O,-0.83% (inactive)
3,COCC(=O)N1CC(=O)N2[C@H](CO)[C@@H](c3ccc(C#CC4CCCC4)cc3)[C@H]2C1,0.692% (inactive)
4,CCCNC(=O)CCc1c(C)nc2c(c(C)nn2-c2ccccc2)c1C,-2.55% (inactive)
5,CCCC#Cc1ccc2c(c1)O[C@@H](CN(C)S(=O)(=O)c1cccc(OC)c1)[C@H](C)CN([C@@H](C)CO)S2(=O)=O,0.047% (inactive)
6,O=C([C@@H]1[C@@H](CO)[C@@H]2Cn3c(ccc(-c4ccccc4)c3=O)[C@H]1N2CCC(F)(F)F)N1CCCCC1,-29.7% (inactive)
7,COC(=O)COc1cccc2c(=O)n(CC(=O)NCCc3ccc(OC)c(OC)c3)ccc12,15.1% (active)
8,Cc1ccccc1NC(=O)CSC(=O)c1ccccc1,-2.14% (inactive)
9,COc1ccc(NC(=O)Nc2cccc3c2O[C@H](CN(C)S(=O)(=O)c2cccs2)[C@H](C)CN([C@@H](C)CO)C3=O)cc1,1.18% (inactive)
10,CCC(=O)Nc1ccc2c(c1)C(=O)N(C)[C@H]1CC[C@H](CC(=O)NCCOC)O[C@@H]1CO2,2.38% (inactive)
11,CCCNC(=O)N1[C@@H]2c3ccc(-c4ccccc4OC)c(=O)n3C[C@H]1[C@H](CO)[C@H]2C(=O)N(C)C,-22.3% (inactive)
12,C/C=C/c1cnc2c(c1)C(=O)N([C@@H](C)CO)C[C@@H](C)[C@@H](CN(C)C(=O)c1cnccn1)O2,-1.71% (inactive)
13,Cc1ccc(SCC(=O)Nc2nncs2)cc1,-2.47% (inactive)
14,C[C@H]1CN([C@@H](C)CO)C(=O)c2cc(-c3cccnc3)cnc2O[C@@H]1CN(C)C(=O)C1CC1,-5.02% (inactive)
15,N#CC(C#N)=CN=c1ccn(Cc2ccc(Cl)cc2Cl)cc1,16.1% (active)
16,COc1cccc(NC(=O)CN(C)CC(=O)Nc2ccc3c(c2)CCC3)c1,2.3% (inactive)
17,CC1COc2ccccc2N1C(=O)c1ccc(F)cc1 (centres undefined),22.7% (active)
18,C[C@H](CO)N1C[C@H](C)[C@@H](CN(C)CC2CCOCC2)Oc2ncc(C#Cc3ccc(F)cc3)cc2C1=O,-1.14% (inactive)
19,C[C@H]1CN([C@@H](C)CO)C(=O)c2ccccc2-c2ccccc2CO[C@H]1CN(C)C(=O)Nc1ccc(-c2ccccc2)cc1,16.8% (active)
20,Cc1cccnc1C(NC(=O)C1CCN(Cc2ccc(Cl)c(Cl)c2)CC1)c1ccc(Cl)cc1 (centres undefined),0.115% (inactive)
21,NC1=C([N+](=O)[O-])C(c2ccccc2)C2=C(CCCC2=O)O1 (centres undefined),15.7% (active)
22,CO[C@@H]1CN(C)C(=O)c2ccc(NC(=O)c3cccc(Oc4ccccc4)c3)cc2OC[C@H](C)NC[C@@H]1C,0.913% (inactive)
23,COc1cccc(S(=O)(=O)N2[C@@H]3CNC[C@H]2C3c2ccc(-c3cccc(C(=O)N(C)C)c3)cc2)c1 (some centres undefined),3.63% (inactive) and 4.46% (inactive)
24,COCC#Cc1cnc2c(c1)C(=O)N([C@H](C)CO)C[C@H](C)[C@H](CN(C)C(=O)C1CCOCC1)O2,3.88% (inactive)
25,O=C(Nc1nnc(C2CC2)s1)c1ccccn1,23.4% (active)

row,SMILES,inhibition
1,CC(C)NC(=O)N(C)C[C@H]1Oc2cc(C#Cc3ccccn3)ccc2S(=O)(=O)N([C@H](C)CO)C[C@@H]1C,-0.996% (inactive)
2,C[C@@H]1CCCCO[C@@H](CN(C)S(C)(=O)=O)[C@H](C)CN([C@@H](C)CO)C(=O)c2cc(NS(=O)(=O)c3cccs3)ccc2O1,-3.17% (inactive)
3,C=C1c2c(Cl)ccc(O)c2C(O)=C2C(=O)[C@]3(O)C(O)=C(C(N)=O)C(=O)[C@@H](N(C)C)[C@@H]3[C@@H](O)C12 (some centres undefined),35.9% (active)
4,C[C@H](CO)N1C[C@H](C)[C@@H](CN(C)Cc2cccnc2)Oc2cc(C3=CCCC3)ccc2S1(=O)=O,0.149% (inactive)
5,COc1cccc(S(=O)(=O)N(C)C[C@@H]2Oc3cc(C#CCN(C)C)ccc3S(=O)(=O)N([C@@H](C)CO)C[C@@H]2C)c1,-0.424% (inactive)
6,Cc1ccc(NS(=O)(=O)c2ccc(N/N=C/c3ccccc3OCC(=O)O)c([N+](=O)[O-])c2)c(C)c1,-2.15% (inactive)
7,COc1cccc(S(=O)(=O)N2C[C@@H](O)COC[C@@H]3O[C@H](CC(=O)N4CCN(C)CC4)CC[C@H]32)c1,-10.1% (inactive)
8,Cc1ccc(S(=O)(=O)N2C[C@H](O)COC[C@H]3O[C@H](CC(=O)N[C@H]4CCN(Cc5ccccc5)C4)CC[C@@H]32)cc1,-1.53% (inactive)
9,CN(C)CCCCCN(C)Cc1cc2ccccc2o1,36.8% (active)
10,COc1ccc(NC(=O)CSc2ccc(-c3ccco3)nn2)c(OC)c1,-1.12% (inactive)
11,O=C(CN1CCOCC1)NCC[C@H]1CC[C@@H](NC(=O)Nc2ccc(Cl)cc2)[C@@H](CO)O1,2.34% (inactive)
12,O=C(NC1CCCCC1)N1CC2(C1)[C@@H](c1ccccc1)[C@@H](CO)N2CC1CCOCC1,-5.9% (inactive)
13,CCC(=O)Nc1ccc2c(c1)C(=O)N(C)C[C@@H](OC)[C@H](C)CN(Cc1cccnc1)[C@@H](C)CO2,-0.588% (inactive)
14,O=C(CN1CCOCC1)N1CCCCN2[C@H](CO)[C@H](c3ccc(-c4ccccc4)cc3)[C@@H]2C1,-2.91% (inactive)
15,COc1cccc(S(=O)(=O)N(C)C[C@@H]2Oc3cc(C4=CCCCC4)ccc3S(=O)(=O)N([C@H](C)CO)C[C@H]2C)c1,37.3% (active)
16,COc1ccc(CN(C)C[C@H]2Oc3ccc(NC(=O)Cc4ccccc4)cc3CC(=O)N([C@@H](C)CO)C[C@@H]2C)cc1,3.47% (inactive)
17,Cc1ccc(S(=O)(=O)N(C)C[C@@H]2OCc3ccccc3-c3c(n(C)c4ccccc34)C(=O)N([C@@H](C)CO)C[C@@H]2C)cc1,17.7% (active)
18,C[C@@H]1CCCCO[C@H](CN(C)CC2CCCCC2)[C@H](C)CN([C@H](C)CO)C(=O)c2cc(NS(=O)(=O)c3ccc(F)cc3)ccc2O1,16% (active)
19,C=CC1=C(C(=O)O)N2C(=O)[C@@H](NC(=O)/C(=N/OCC(=O)O)c3csc(N)n3)[C@H]2SC1,30.9% (active)
20,O=C(CN1CCOCC1)N[C@@H]1CC[C@@H](CCNC(=O)C2CCCCC2)O[C@@H]1CO,7.91% (inactive)
21,COCC(=O)Nc1ccc2c(c1)OC[C@@H](C)N(C(=O)c1cnccn1)C[C@H](C)[C@H](OC)CN(C)C2=O,-3.74% (inactive)
22,C[C@@H]1CN([C@@H](C)CO)S(=O)(=O)c2ccc(C#CCC3CCCC3)cc2O[C@H]1CN(C)C(=O)CC1CC1,9.11% (inactive)
23,COc1ccc(S(=O)(=O)Nc2ccc3c(c2)C(=O)N([C@H](C)CO)C[C@@H](C)[C@H](CN(C)Cc2ccccc2)O3)cc1,5.6% (inactive)
24,CC(C)CN(C(=O)c1cccc(S(=O)(=O)N2CCCCC2)c1)C1CCS(=O)(=O)C1 (centres undefined),-1.89% (inactive)
25,COc1ccc(CN(C)C[C@H]2Oc3c(NS(=O)(=O)c4ccc(C)cc4)cccc3C(=O)N([C@@H](C)CO)C[C@@H]2C)cc1,-2.22% (inactive)

row,SMILES,inhibition
1,CN1c2ccc(Br)cc2[C@@H]2[C@@H](CCN2C(=O)Cc2ccccc2)[C@@H]1CO,0.309% (inactive)
2,COc1ccccc1CN(C)C(=O)c1cc2ccccc2o1,-1.39% (inactive)
3,COc1ccc2c3c(n(C)c2c1)[C@@H](CO)NCC31CCN(CC2CCCC2)CC1,-0.874% (inactive)
4,C[C@@H]1CN([C@H](C)CO)S(=O)(=O)c2ccc(C#C[C@@H](C)O)cc2O[C@@H]1CN(C)Cc1ccc(-c2ccccc2)cc1,27% (active) and 4.33% (inactive) and -0.184% (inactive)
5,CCCN(C)C[C@H]1Oc2cc(-c3ccc(C)cc3)ccc2S(=O)(=O)N([C@H](C)CO)C[C@H]1C,1.13% (inactive)
6,O=C(c1cccnc1)N1CC(=O)N2[C@H](C1)[C@H](c1ccc(-c3ccccc3F)cc1)[C@@H]2CO,-2.3% (inactive)
7,CN(C(=O)CSc1nncc2ccccc12)C1CCCCC1,1.3% (inactive)
8,Cc1noc(C)c1NC(=O)N[C@H]1C=C[C@@H](CC(=O)Nc2ccccc2)O[C@H]1CO,1.42% (inactive)
9,CN1c2ccc(-c3ccccc3)cc2[C@@H]2[C@@H](CCN2C(=O)c2ccccc2)[C@H]1CO,6.95% (inactive)
10,C[C@@H]1CCCCO[C@H](CN(C)S(=O)(=O)c2cn(C)cn2)[C@@H](C)CN([C@@H](C)CO)C(=O)c2cc(NC(=O)c3ccncc3)ccc2O1,0.794% (inactive)
11,C[C@@H](O)C#Cc1ccc2c(c1)O[C@@H](CN(C)Cc1cccnc1)[C@@H](C)CN([C@@H](C)CO)S2(=O)=O,-2.24% (inactive)
12,CO[C@@H]1CC[C@@H]2CCOc3c(C#N)cccc3C(=O)N(C)C[C@@H](C)C(=O)N(C)C[C@@H]1O2,0.964% (inactive)
13,Cc1cccc(-c2ccc(C3[C@@H]4CN(C(=O)Nc5ccc(C(F)(F)F)cc5)C[C@H]3N4)cc2)c1 (some centres undefined),7.01% (inactive) and 16.1% (active)
14,C[C@H](CO)N1C[C@H](C)[C@H](CN(C)Cc2ccc3c(c2)OCO3)OCCCC[C@H](C)Oc2ccc(NC(=O)c3ccccc3)cc2C1=O,3.6% (inactive)
15,C[C@@H]1CN([C@H](C)CO)C(=O)c2cc(NS(=O)(=O)c3cccs3)ccc2O[C@@H]1CN(C)Cc1ccc(C(F)(F)F)cc1,2.33% (inactive)
16,COCC(=O)Nc1ccc2c(c1)C(=O)N(C)[C@@H]1CC[C@@H](CC(=O)NCC(F)(F)F)O[C@H]1CO2,0.833% (inactive)
17,C[C@H]1CN([C@@H](C)CO)C(=O)c2cc(C#CC3CCCC3)cnc2O[C@H]1CN(C)C(=O)c1ccncc1,5.96% (inactive)
18,Cc1ccc2nc(CN(C)C(=O)[C@@H](Cc3ccccc3)NC(=O)[C@H]3O[C@@H](n4ccc(=O)[nH]c4=O)[C@H](O)[C@@H]3O)[nH]c2c1,0.009% (inactive)
19,C=C(C)COc1ccc(-c2nc(N)ncc2-c2ccccc2OC)c(O)c1,-0.166% (inactive)
20,Cc1ccc(Cn2cc(CN3CC(N4CCN(C)CC4)CS3(=O)=O)nn2)cc1 (centres undefined),3.71% (inactive)
21,C[C@@H]1CCCCO[C@@H](CN(C)C(=O)Nc2ccc(C(F)(F)F)cc2)[C@H](C)CN([C@@H](C)CO)C(=O)c2cc(N(C)C)ccc2O1,2.03% (inactive)
22,CN(C)C(=O)[C@@H]1[C@@H](CO)[C@@H]2Cn3c(ccc(-c4ccncc4)c3=O)[C@H]1N2C(=O)NC1CCCC1,-68% (inactive)
23,O=S(=O)(c1ccccc1F)N1[C@@H]2CNC[C@H]1C2c1ccc(-c2cncnc2)cc1 (some centres undefined),-2.66% (inactive)
24,C[C@H]1CN([C@@H](C)CO)C(=O)c2cc(NC(=O)Cc3cn(C)c4ccccc34)ccc2O[C@H]1CN(C)Cc1ccc(Cl)c(Cl)c1,7.81% (inactive)
